Measurements published in PubChem BioAssay (EPA / NIEHS).
“And” between values parts separate entries of the source, which are not always exact repeats. Equal values may be shown once. More than one record can exist for a structure, and the calls need not agree. The source made the active and inactive calls. Rule for the calls: active = hit-call score of the fitted dose curve at least 0.9, where 1 is the maximum; inactive = score below 0.9.

Read-out: Matrix Metallopeptidase 9 (MMP9), MMP9 (gene 4318)
Assay: BSK_BF4T_MMP9: BioMAP Diversity Plus: BF4T Assay for Matrix Metallopeptidase 9 (MMP9) Biomarker Activity (AID 2284276)
Conditions: primary human bronchial epithelial cells with fibroblasts
Experimental: BSK_BF4T is a cell-based, multiplexed-readout assay that uses bronchial epithelial cells and dermal fibroblasts, a human vascular primary cell, with measurements taken at 24 hours after chemical dosing in a microplate: 96-well plate.BSK_BF4T_MMP9 is an assay component measured in the BSK_BF4T assay. It measures MMP-9 antibody related to regulation of gene expression using ELISA technology.Data from the assay component BSK_BF4T_MMP9 was analyzed at the endpoint, BSK_BF4T_MMP9, in the positive analysis fitting direction relative to DMSO as the negative control and baseline of activity. Using a type of binding reporter, gain or loss-of-signal activity can be used to understand protein changes. To generalize the intended target to other relatable targets, this assay endpoint is annotated to the 'protease' intended target family, where the subfamily is 'matrix metalloproteinase'.
The levels of cell surface (or secreted, indicated by the prefix "s") biomarker endpoints were measured by ELISA. Overt cytotoxicity to cells in confluent adherent cultures (all systems other than the BT system) was assessed by measuring total protein levels using sulforhodamine B (SRB) staining in parallel cultures at the time of biomarker measurements, indicated as SRB endpoints. For proliferation assays for adherent cell types, individual cell types are cultured at sub-confluence and relative cell numbers quantified by SRB staining at time points optimized for each system (48 h: 3C and CASM3C systems; 72 h: BT and HDF3CGF systems; 96 h: SAg system). SRB was performed by staining cells with 0.1% SRB after fixation with 10% TCA and reading wells at 560 nm.Viability and proliferation of PBMC (T cells) was quantified by Alamar Blue reduction for the SAg and BT systems. For PBMC viability (referred to as PBMC Cytotoxicity within the assay endpoint names), cells were plated (75,000/well in a 96-well plate) and then chemical samples added for 1 h before addition of activators, SEB and TSST-1 (20 ng/mL final concentration each). Cells were incubated for 90 h. Then, Alamar Blue (20 uL/well) (Invitrogen, Cat DAL1100) was added for 6 h, and the plates were read with a fluorescence microplate reader at 546/580 nm (excitation/emission). For PBMC proliferation, cells were plated and activated as above but incubated for only 16 h prior to addition of Alamar Blue. Plates were read after 6 h.

Structure (SMILES) | outcome | AC50
C=C(C)C(=O)OCC(F)(F)C(F)(F)C(F)(F)C(F)F | inactive | 
OCC(F)(F)C(F)(F)C(F)(F)C(F)(F)C(F)(F)C(F)(F)C(F)(F)C(F)(F)CO |  | 27.6 µM (active) and 23.7 µM (active)
C=CC(=O)OCC(F)(F)C(F)(F)C(F)(F)COC(=O)C=C |  | 21.5 µM (active) and 21.8 µM (active)
NS(=O)(=O)C(F)(F)C(F)(F)C(F)(F)C(F)(F)C(F)(F)C(F)(F)F | inactive | 
COC(F)(C(F)F)C(F)(F)F (stereo not given) | inactive | 
C[Si](Cl)(Cl)CCC(F)(F)C(F)(F)C(F)(F)C(F)(F)C(F)(F)C(F)(F)F | inactive | 
O=C(Cl)C(F)(F)C(F)(F)C(F)(F)C(F)(F)C(F)(F)C(F)(F)C(F)(F)F | inactive | 18.7 µM (active)
NC(=O)C(F)(F)C(F)(F)C(F)(F)C(F)(F)C(N)=O | inactive | 
CCOC(=O)CC(=O)C(F)(F)C(F)(F)F | inactive | 
OCCCCC(F)(F)C(F)(F)C(F)(F)C(F)(F)F | inactive | 
CNS(=O)(=O)C(F)(F)C(F)(F)C(F)(F)C(F)(F)C(F)(F)C(F)(F)C(F)(F)C(F)(F)F | inactive | 
O=C(O)C(F)(F)C(F)(F)C(F)(F)OC(F)(C(F)(F)F)C(F)(F)F | inactive | 
NC(=O)C(F)(F)C(F)(F)C(F)(F)C(F)F | inactive | 
O=C(O)CCC(F)(F)C(F)(F)C(F)(F)F | inactive | 
OCC(F)(F)C(F)(F)C(F)(F)CO | inactive | 
OCC(O)CC(F)(F)C(F)(F)C(F)(F)C(F)(F)F (stereo not given) | inactive | 
NCC(F)(F)C(F)(F)C(F)(F)C(F)(F)C(F)(F)C(F)(F)F | inactive | 0.778 µM (active)
O=C(O)C(F)(F)OC(F)(F)C(F)(F)OC(F)(F)C(F)(F)OC(F)(F)F | inactive | 
O=S(=O)(OCC(F)(F)F)C(F)(F)C(F)(F)C(F)(F)C(F)(F)F | inactive | 

Structure (SMILES) | outcome | AC50
FC(F)(F)C(F)(F)C(F)(F)CC1CO1 (stereo not given) | inactive | 
FC(F)(F)C(F)(F)C(F)(F)C(F)(F)C(F)(F)C(F)(F)CC[Si](Cl)(Cl)Cl | inactive | 
OCC(F)(F)C(F)(F)C(F)(F)C(F)(F)C(F)(F)C(F)(F)CO | inactive | 
CCN(CCO)S(=O)(=O)C(F)(F)C(F)(F)C(F)(F)C(F)(F)C(F)(F)C(F)(F)C(F)(F)C(F)(F)F | inactive | 
OCCCC(F)(F)C(F)(F)C(F)(F)C(F)(F)C(F)(F)C(F)(F)C(F)(F)C(F)(F)F |  | 30 µM (active) and 17.2 µM (active)
O=C(Cl)C(F)(F)C(F)(F)C(F)(F)C(F)(F)C(F)(F)C(F)(F)F | inactive | 
O=C(O)C(F)(F)C(F)(F)C(F)(F)C(=O)O | inactive | 
O=C(O)CCC(F)(F)C(F)(F)C(F)(F)C(F)(F)C(F)(F)C(F)(F)C(F)(F)F | inactive | 
O=S(=O)(O)CCC(F)(F)C(F)(F)C(F)(F)C(F)(F)F | inactive | 
OC(O)C(F)(F)C(F)(F)F | inactive | 
OCC(O)CC(F)(F)C(F)(F)C(F)(F)C(F)(F)C(F)(F)C(F)(F)C(F)(F)C(F)(F)F (stereo not given) | inactive | 
NC(=O)C(F)(F)C(F)(F)C(F)(F)C(F)(F)C(F)(F)C(F)(F)C(F)(F)F | inactive | 
NC(=O)C(F)(F)C(F)(F)C(F)(F)F | inactive | 
O=S(=O)(Cl)C(F)(F)C(F)(F)C(F)(F)C(F)(F)C(F)(F)C(F)(F)C(F)(F)C(F)(F)F |  | 49.2 µM (active) and 47.7 µM (active)
O=C(F)C1(F)C(F)(F)C(F)(F)C(F)(F)C(F)(F)C1(F)F | inactive | 
CO[Si](C)(CCC(F)(F)C(F)(F)C(F)(F)C(F)(F)C(F)(F)C(F)(F)F)OC | inactive | 
NCC(F)(F)C(F)(F)C(F)(F)C(F)(F)C(F)(F)C(F)(F)C(F)(F)C(F)(F)F | inactive | 
CN(C(=O)C(F)(F)C(F)(F)C(F)(F)F)[Si](C)(C)C | inactive | 
O=C(O)C(F)(F)C(F)(F)C(F)(F)C(F)(F)C(F)(F)C(F)(F)C(F)F | inactive | 
